VACV Venus inh – qHTS for Stage-Specific Inhibitors of Vaccinia Orthopoxvirus: Venus Reporter Primary qHTS; Vaccinia virus Venus reporter expression, fluorescence; AID 720580, 2013; Potency, µM (top dose mostly 36.5 µM), actives largely listed as inhibitors; hit rate 0.46% among 330,000; calls by dose curve; tested in A549 cells; also: nearly all actives have a fitted effect of over 30% in size
HCV inhibitor – qHTS Assay for Inhibitors of Hepatitis C Virus (HCV); Huh7.5.1 HCVcc-Cre infection, luciferase reporter, 44 h; hit rate 3.4% among 340,000; Potency, µM (doses to about 41.8 µM), usual class: inhibitors; active = well fitted inhibition curve with a large enough effect; inconclusive = small, poorly fitted or top-dose-only effect, or another doubt; inactive = no such curve, though single readings can be large or run the other way
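A cell-based infection assay in which seeded cells (1,000 per well) receive test compound after 4 h, are inoculated with HCVcc-Cre at approximately 0.5 moi, and are incubated 44 h before luminescence detection.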
MARV entry inh – qHTS for inhibitors of binding or entry into cells for Marburg Virus. Marburg virus pseudotyped entry inhibition, cell reporter. Potency, µM (top dose mostly 37.8 µM), most hits filed as inhibitors. hit rate 1.8% among 300,000; calls by dose curve; tested in HEK293 cells
Lassa entry inh – qHTS for Inhibitors of binding or entry into cells for Lassa Virus | Lassa virus pseudotype entry inhibition, cell reporter | Potency, µM (top dose mostly 37.9 µM), most hits filed as inhibitors | hit rate 1.2% among 300,000; calls by dose curve; tested in HEK293 cells; also: nearly all actives have a fitted effect of over 50% in size
HCMV antiviral – qHTS Assay for inhibitors of the human cytomegalovirus (HCMV); activity change, negative = inhibition, % at 57.5 µM; HFF cells, HCMV-luciferase reporter, 72 h; active compounds read low; hit rate 4.5% among 410,000; in the data active = activity change below about -60%; inconclusive = no clear call, values can overlap the other calls; inactive = above about -39%
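Two compound doses tested in HFFs infected with HCMV-luciferase, MOI 1 PFU/cell, 72 h at 37C. Lysate luminescence read with OneGlo; data normalized against buffer-only and 10uM Salinomycin inhibitor controls.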
Vaccinia mCherry – qHTS for Stage-Specific Inhibitors of Vaccinia Orthopoxvirus: mCherry Reporter Primary qHTS; Vaccinia virus mCherry reporter infection, fluorescence; Potency, µM (highest dose often 36.5 µM), usual class: inhibitors; hit rate 0.63% among 310,000; AID 720579, 2013; calls by dose curve; tested in A549 cells; also: nearly all actives have a fitted effect of over 35% in size
Each line names hits and unclear results; the compound was inactive in the other large screens; ! = repeats disagree. The list is not random: actives were taken first. Their share in the collection is about 7.8%.

CCC(NC(=O)c1cc(COc2cncc(Cl)c2)on1)c1ccc(C)cc1 (configuration not stated)	MARV entry inh inconclusive, HCMV antiviral -99
Cc1c(C(=O)N/N=C/c2ccc(Cl)cc2)[nH]c2ccc(Cl)cc12	VACV Venus inh inconclusive, HCV inhibitor inconclusive, HCMV antiviral -89, Vaccinia mCherry inconclusive (no result: MARV entry inh, Lassa entry inh)
Cc1cc(C(C)(C)C)oc1C(=O)N(CC(=O)NC1CCCC1)c1ccc(F)cc1	HCV inhibitor inconclusive, Lassa entry inh inconclusive
CC(=O)OCn1ncc(N2CCOCC2)c(Br)c1=O	HCMV antiviral inconclusive
CCOc1ccc(C(=O)CCC(=O)Nc2cccc(S(=O)(=O)N3CCCCC3)c2)cc1	HCV inhibitor inconclusive, MARV entry inh inconclusive, Lassa entry inh 10µM
COc1ccccc1N1CCN(C(=O)c2cc3c(C)nc4ccccc4c3o2)CC1	VACV Venus inh inconclusive, HCV inhibitor 6.3µM, MARV entry inh inconclusive, Lassa entry inh 11µM, HCMV antiviral -61, Vaccinia mCherry inconclusive
COc1ccccc1OCCCCNC(C)(C)C	none
CCN1C2=C(C=C/C1=C1\C(=O)N(C)C(=S)N1C1CCCCC1)CCCC2	none (no result: VACV Venus inh, HCV inhibitor, Lassa entry inh, HCMV antiviral, Vaccinia mCherry)
Cc1ccccc1NC(=O)c1sc2nc3c(cc2c1N)CCCC3	MARV entry inh inconclusive (no result: HCV inhibitor)
Cc1ccc(-n2nc(C)c3nc(CCC(=O)Nc4ccc(F)cc4)c(=O)n(C)c32)cc1	Lassa entry inh inconclusive (no result: HCV inhibitor, MARV entry inh)
C/C(=N\NC(=S)NC(C)C)c1ccc(Cl)s1	HCV inhibitor 6.3µM
O=C1OCCC1Sc1nnc(-c2ccccc2)o1 (configuration not stated)	none
CCc1ccc(-n2c(=O)c3c(C)c(C)sc3n(CC(=O)NCc3ccc(C)cc3)c2=O)cc1	none (no result: HCV inhibitor)
COC(=O)C1(C)NC(c2ccc(O)cc2)C2C(=O)N(c3ccc4c(c3)OCCO4)C(=O)C21 (configuration not stated)	HCMV antiviral -73.3 (no result: VACV Venus inh, Vaccinia mCherry)
CCCCOc1ccccc1NC(=O)Cn1c(-c2nonc2N)nc2ccccc21	VACV Venus inh inconclusive, HCV inhibitor inconclusive, MARV entry inh inconclusive, Lassa entry inh inconclusive, HCMV antiviral -78, Vaccinia mCherry 4µM
Cc1ccc(Cl)cc1NC(=O)C1CCCN(S(=O)(=O)c2c(C)noc2/C=C/N(C)C)C1 (configuration not stated)	none (no result: HCV inhibitor)
COC(=O)C(c1cccc(OC)c1)(c1cn(C)c2ccccc12)C(Nc1ccccc1)c1ccccc1 (configuration not stated)	none (no result: VACV Venus inh, HCV inhibitor, MARV entry inh, Lassa entry inh, Vaccinia mCherry)
COc1cc(C=c2c3ccccc3n3c2cc(-c2ccccc2)[n+]3C)cc(OC)c1OC	HCV inhibitor inconclusive, MARV entry inh inconclusive, Lassa entry inh 14.1µM, HCMV antiviral -100.9
COc1cc(-n2nnnc2SCC(=O)N2CCN(c3ccc(F)cc3)CC2)c(OC)cc1Cl	HCV inhibitor 11µM, MARV entry inh inconclusive, Lassa entry inh inconclusive
COc1cccc(C(=O)N2c3cc(C)ccc3C(C)(c3ccccc3)CC2(C)C)c1 (configuration not stated)	Lassa entry inh inconclusive (no result: HCV inhibitor, MARV entry inh)
COc1ccc(C(=O)c2no[n+]([O-])c2C(=O)c2ccc(OC)cc2)cc1	HCV inhibitor inconclusive, Lassa entry inh inconclusive, HCMV antiviral -105
Cc1ccccc1NC(=S)NC(NC(=O)COc1ccccc1)C(Cl)(Cl)Cl (configuration not stated)	MARV entry inh inconclusive, Vaccinia mCherry inconclusive
COc1cc(/C=C(/C(=O)O)c2ccc(-c3ccccc3)cc2)cc(OC)c1OC	MARV entry inh inconclusive
Cc1oc(C(C)(C)C)cc1C(=O)NC1CCN(Cc2ccccc2)CC1	HCV inhibitor inconclusive, MARV entry inh 10µM, Lassa entry inh inconclusive, Vaccinia mCherry inconclusive
C[C@H]1C[C@@H](C)O[C@@]2(C1)C(=O)N(Cc1ccc(F)cc1)c1ccccc12	none (no result: VACV Venus inh, HCV inhibitor, Lassa entry inh, HCMV antiviral, Vaccinia mCherry)
O=C(CCl)Nc1cccc(S(=O)(=O)N2CCCCCC2)c1	VACV Venus inh inconclusive, HCV inhibitor inconclusive, MARV entry inh inconclusive, Lassa entry inh 7.9µM, HCMV antiviral -97, Vaccinia mCherry inconclusive
O=C(NNc1ncnc2sccc12)c1ccc(Cl)cc1	HCV inhibitor inconclusive, MARV entry inh inconclusive, Vaccinia mCherry inconclusive
Cc1ccc(-c2nc(N)n(S(C)(=O)=O)n2)cc1	Lassa entry inh inconclusive (no result: Vaccinia mCherry)
Cc1cc(Nc2cccc(F)c2)nc(NCc2ccccc2)n1	VACV Venus inh inconclusive, HCV inhibitor inconclusive, MARV entry inh inconclusive, Lassa entry inh inconclusive, Vaccinia mCherry 13µM
CCOc1cc(NC(=S)NC)c(OCC)cc1NC(=O)c1cccs1	HCV inhibitor inconclusive (no result: Lassa entry inh)
O=C1NC(=S)NC(=O)C1=Cc1cccc2cc3ccccc3cc12	VACV Venus inh 11µM, HCV inhibitor 10µM, HCMV antiviral -94, Vaccinia mCherry inconclusive (no result: MARV entry inh, Lassa entry inh)
COc1ccc2cc(/C=N/NC(=O)c3ccc(CN(c4cccc(Cl)c4Cl)S(C)(=O)=O)cc3)c(Cl)nc2c1	MARV entry inh 0.562µM, Lassa entry inh inconclusive
COc1ccc(/C=N/NC(=O)c2cccc([N+](=O)[O-])c2)cc1OS(=O)(=O)c1ccc(C)cc1	MARV entry inh inconclusive (no result: VACV Venus inh, Vaccinia mCherry)
CCCc1nc2sc3c(N4CCC(C)CC4)ncnc3c2c2c1CCCC2	MARV entry inh inconclusive, Lassa entry inh inconclusive (no result: HCV inhibitor)
Cc1ccccc1-c1nc(CN2CCC(C(=O)NCCC3=CCCCC3)CC2)c(C)o1	HCV inhibitor 6.31µM, MARV entry inh inconclusive, Lassa entry inh inconclusive (no result: VACV Venus inh, Vaccinia mCherry)
COc1ccc(OCCNC(=O)c2ccccc2OCC(=O)Nc2ccc(NC(C)=O)cc2)cc1	HCV inhibitor inconclusive, MARV entry inh 7.08µM, Lassa entry inh inconclusive
CCc1ccc(-c2nc3c(=O)n(C)c(=O)nc-3n(CC)n2)cc1	VACV Venus inh 11µM, Vaccinia mCherry 5.6µM (no result: HCV inhibitor, MARV entry inh, Lassa entry inh, HCMV antiviral)
O=C(c1ccc(Cl)cc1)N1CCCCC(Sc2nnc(-c3ccc4c(c3)OCO4)o2)C1=O (configuration not stated)	MARV entry inh inconclusive, Lassa entry inh inconclusive, HCMV antiviral -67 (no result: VACV Venus inh, Vaccinia mCherry)
CCC(=N\NC(=O)COc1ccccc1OC)/C(CC)=N/NC(=O)COc1ccccc1OC	HCV inhibitor inconclusive (no result: VACV Venus inh, MARV entry inh, Lassa entry inh, Vaccinia mCherry)
COCCNCCCCOc1ccc(Br)cc1C	HCV inhibitor 10µM, MARV entry inh inconclusive, Lassa entry inh inconclusive
CCCC(=O)N1CCN(c2nc3ccc(CC)cc3s2)CC1	none (no result: VACV Venus inh, MARV entry inh, Lassa entry inh, Vaccinia mCherry)
Cc1ccccc1-c1nc(CN2CCC(C(=O)NCCc3ccccc3)CC2)c(C)o1	none (no result: HCV inhibitor)
Cc1nc2c(o1)C(=O)c1ccccc1C2=Nc1ccccc1	VACV Venus inh 2.8µM, HCV inhibitor 2.8µM, MARV entry inh inconclusive, Lassa entry inh 11µM, HCMV antiviral -100, Vaccinia mCherry 2.5µM
CCOc1ccc(OCC)c(NC(=O)CC(C)n2nc(C)cc2C)c1 (configuration not stated)	none (no result: HCV inhibitor, MARV entry inh)
O=C(ONC(=O)C1C2C=CC(C2)C1C(=O)NOC(=O)c1ccccc1)c1ccccc1 (configuration not stated)	HCV inhibitor inconclusive, MARV entry inh 4µM, Lassa entry inh 7.9µM, Vaccinia mCherry inconclusive
Cc1ccc2onc(CC(=O)N3CCN(c4ccc(F)cc4)CC3)c2c1	none (no result: HCV inhibitor, MARV entry inh)
Cc1ccccc1C(=O)NC1CCN(CC(=O)Nc2ccccc2)CC1	HCMV antiviral -90 (no result: VACV Venus inh, MARV entry inh, Lassa entry inh, Vaccinia mCherry)
O=C(Cn1nnc(-c2ccccc2)n1)N/N=C/c1cc([N+](=O)[O-])c(Cl)cc1Cl	HCV inhibitor inconclusive
